# An excerpt weighted towards active compounds, which were near 3.9% of everything screened.
# HSF1 inhib = HSF1 inhibitors in luciferase reporter cells, primary screen, cell-based, NIH3T3, luminescence. NIH3T3-HGL HSE-luciferase, MG132-induced, luminescence 8 h; hits give low values. activity change, negative = inhibition, % at 7.5 µM (by protocol). actives 0.77% (n = 300,000);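 active = more than half of replicate wells show activity change below -50%, luminescence cut by over half; inconclusive = some wells, but at most half, below -50%; inactive = no replicate well below -50%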;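 also: luciferase reports HSF-1 transcriptional activity via heat shock element; 0% = median of DMSO wells and -100% = zero luminescence signal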
# Wnt act = Wnt/beta-catenin pathway activators, primary screen, cell-based, plate reader, single point | activation, % at 9.35 µM | Wnt/beta-catenin reporter cell assay, activator | actives 1.2% (n = 300,000) | AID 743398, 2014; in the data active = activation above about 30%, passing the limit was not always enough; inconclusive = no clear call, values can overlap the other calls;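 also: 0% = neutral control wells and 100% = positive control wells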
# MITF act = activators of MITF-driven TRPM1 promoter reporter, primary screen, cell-based, SK-MEL-5, luciferase, single point. SK-MEL-5 TRPM1-promoter luciferase, 24 h; % of positive control, neutral wells = 0. activation, % at 12.5 µM. actives 0.75% (n = 300,000). AID 588334, 2011;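 active = mean activation of at least 80% with every replicate also reaching 80%; inconclusive = mean reaches 80% but some replicate falls short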;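 also: 0% = neutral control wells and 100% = parthenolide positive control wells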
# HSF-1 act = HSF-1 activators, primary screen, NIH3T3-HGL cells, MG132 stress, luminescence, single point; NIH3T3-HGL HSF-1 luciferase reporter, 8 h; 100% = twice DMSO control signal; activation, % at 9 µM; actives 1.7% (n = 300,000); AID 504408, 2011;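 active = mean replicate activation of at least 50% with a set share of replicates each reaching 50%; inconclusive = only one of those two conditions met; inactive = mean below 50% and too few replicates reaching it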;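 also: 0% = median of the neutral control wells and 100% = twice that signal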
# esBAF inh = Bmi1 luciferase reporter increase in mESCs, primary screen, esBAF inhibitor project, mouse ES cells, Bmi1 luciferase knock-in, single point; reporter increase, % at 12.5 µM; AID 602393, 2012; 24 h; 100% = twice the neutral-well signal; actives 2% (n = 350,000); in the data active = activation above about 40%; inconclusive = no clear call, values can overlap the other calls;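 also: 0% = median of the plate's neutral control wells and 100% = double that signal; a rise in the Bmi1 reporter signal indicates esBAF inhibition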
# Numbers without * were called inactive; ? = inconclusive; nt = no result shown.
SMILES,HSF1 inhib,Wnt act,MITF act,HSF-1 act,esBAF inh
CO[C@@H](CN(C)S(=O)(=O)c1ccc(F)cc1)[C@@H](C)CN(C(=O)Nc1ccccc1F)[C@@H](C)CO,nt,nt,nt,nt,0
CCOc1ccc(N(CC(=O)Nc2ccc(C)c(C)c2)S(C)(=O)=O)cc1,24,13,39,14,84*
NC(=O)c1nnn(-c2ccccc2)c1N,-7,0,3,7,3
Cc1nc(N)nc(N)c1-c1ccc(Cl)c(Cl)c1,nt,-4,-27,nt,-47
Cc1ccccc1CSc1nsc(N)n1,16,nt,nt,61*,9
CNc1ccc(/C=C(\C#N)c2ccccn2)cc1[N+](=O)[O-],11,14,?,18,74*
COc1ccccc1CN1C[C@@H](C)[C@H](OC)CN(C)C(=O)c2cc(NC(C)=O)ccc2OC[C@@H]1C,nt,nt,nt,nt,-1
CC(C)(C)c1ccc(-c2nnc3sc(-c4ccccn4)nn23)cc1,-53*,-8,nt,-60,-25
NC(=NCCc1ccccc1)c1cccc([N+](=O)[O-])c1,1,2,-1,-4,0
Cc1cc(NC(=O)CCC2CCCCC2)no1,22,nt,nt,44,10
COc1ccc(/C=C/c2nnc(NC(=O)CSc3ccc(C)cc3)s2)cc1,0,27,13,1,24
CCc1nc2oc3ccccc3c(=O)c2c(=O)n1-c1ccc(C)cc1,18,44*,nt,29,nt
O=C(NC(=S)Nc1nc2ccc(F)cc2s1)c1ccco1,48,10,11,89*,34
N#C/C(=C/c1ccc(N2CCOCC2)o1)c1ccc(Cl)cc1,43,-14,106*,39,?
O=C(C[C@@H]1CC[C@H]2[C@@H](COC[C@@H](O)CN2Cc2ccc(F)cc2)O1)N1CCc2ccccc2C1,nt,nt,nt,nt,7
CCOC(=O)Nc1ccc(C(=O)Oc2ccccc2)c(O)c1,42,7,46,68*,24
Clc1ccc(-c2nc3ccc(Cl)cn3c2Cc2ccsc2)cc1,nt,19,nt,nt,71*
O=C(CSc1ccccn1)Nc1ccc2c(c1)OCO2,6,28,nt,14,nt
N#C/C(=C\c1ccc[nH]1)C(=O)Nc1ccccc1[N+](=O)[O-],24,22,5,61*,63*
COc1ccc(NC(=O)N(C)C[C@H]2OCCCC[C@@H](C)Oc3ccc(NS(=O)(=O)c4ccc(OC)cc4)cc3C(=O)N([C@@H](C)CO)C[C@@H]2C)cc1,nt,nt,nt,nt,0
O=C(Nc1ccc(F)cc1)N1C[C@@H]2[C@H](c3ccccc31)[C@H](CO)N2C(=O)c1cccnc1,nt,nt,nt,nt,0
Cc1ccc(OCC(=O)Nc2cccnc2Cl)cc1C,-5,10,87*,0,6
Cc1cc(NC(=O)CSc2nc(C(C)(C)C)nc3ccccc23)no1,nt,-3,-8,nt,nt
COC(=O)C[C@H]1CC[C@@H]2[C@H](COC[C@H](O)CN2S(=O)(=O)c2ccc(F)cc2)O1,nt,nt,nt,nt,-9
CC1(C)CC(=O)C2=C(C1)Nc1ccccc1NC2c1ccc(F)cc1 (stereo unspecified),-2,1,-2,-1,3
SMILES,HSF1 inhib,Wnt act,MITF act,HSF-1 act,esBAF inh
C/C(=C\C(=O)c1ccc(C)cc1)NCc1ccc(F)cc1,6,2,3,6,-6
CC(=O)c1cccc(NC(=O)C2CC(=O)N(CCc3ccccc3)C2)c1 (stereo unspecified),-59*,-1,-10,-68,nt
CO[C@H]1CN(C)C(=O)c2ccc(NC(=O)Nc3cccc(F)c3)cc2OC[C@@H](C)N(C(=O)Nc2c(C)noc2C)C[C@@H]1C,nt,nt,nt,nt,2
COc1cccc(C(c2sc3nc(C)nn3c2O)N2CCN(C(=O)c3ccco3)CC2)c1 (stereo unspecified),-85*,0,nt,-88,14
O=C(Nc1cnn(Cc2c(Cl)cccc2Cl)c1)c1ccc([N+](=O)[O-])cc1,19,nt,29,11,73*
O=C(Nc1nccs1)c1ccc(COc2ccc(F)cc2)o1,24,24,50,?,60*
CSc1ccc(/C=N/NC(=O)c2ccc(C)c(C)c2)cc1,8,0,21,18,nt
O=C(Nc1nnc(-c2cccs2)s1)c1cccc(F)c1,nt,39*,32,nt,60*
C[C@@H]1CCCCO[C@H](CN(C)S(=O)(=O)c2cn(C)cn2)[C@H](C)CN([C@@H](C)CO)C(=O)c2cc(NC(=O)CCCCCC(=O)Nc3ccccc3N)ccc2O1,nt,nt,nt,nt,-1
CCC(=O)Nc1cccc(NC(=O)c2cc3ccccc3o2)c1,35,-3,nt,44,38
Cc1cc(C)nc(Nc2n[nH]c(COc3ccc(Cl)cc3)n2)n1,-1,nt,nt,-8,-2
CC(=O)N(C)C[C@H]1Oc2ncc(C#Cc3ccccn3)cc2C(=O)N([C@@H](C)CO)C[C@H]1C,nt,nt,nt,nt,1
N#Cc1cccc(-c2ccc3c(c2)[C@H]2[C@H](CCN2C(=O)c2ccccc2F)[C@H](CO)N3)c1,nt,nt,nt,nt,4
COCc1cn(CC[C@H]2CC[C@@H](NC(=O)Nc3ccccc3)[C@@H](CO)O2)nn1,nt,nt,nt,nt,-2
CCC(C)(C)c1ccc2c(c1)C(=O)c1ccccc1C2=O,-4,39*,41,-7,6
CCN1C(=O)/C(=C\c2ccc3c(c2)OCO3)C(C(=O)OC)=C1C,26,-4,nt,63*,-8
CN(C)CCCN=c1cc(-c2ccccc2)oc2ccc(Cl)cc12,nt,12,84*,nt,nt
C[C@H]1CN([C@@H](C)CO)C(=O)c2cc(NC(=O)Nc3ccc(F)cc3)ccc2O[C@H]1CN(C)C(=O)Nc1ccccc1,nt,nt,nt,nt,-3
COc1ccc(CNC(=O)C2CCN(S(=O)(=O)c3ccc4c(c3)C(C)(C)C(=O)N4C)CC2)cc1,-84*,-2,-1,-88,0
Cc1cccc(NC(=O)CNC(=O)COc2ccc(C(=O)c3ccc(F)cc3)cc2)c1C,-2,42*,-15,-13,nt
COC(=O)CNC(=O)COC(=O)/C=C/c1ccc2ccccc2n1,2,-1,-2,14,nt
Oc1ccccc1CNc1ccc2c(c1)OCCO2,-23,7,26,-36,-41
CCCCN(Cc1ccccc1)c1ncnc2nc[nH]c12,13,nt,nt,17,67*
COc1ccc(C(CC(=O)c2ccc(O)cc2)S(=O)(=O)c2ccc(C)cc2)cc1 (stereo unspecified),56,20,86*,50,33
CCN(CC)S(=O)(=O)c1ccc(C)c(NC(=S)Nc2cccc(S(=O)(=O)N3CCCCCC3)c2)c1,21,2,-8,56*,0
C[C@@H]1CN([C@@H](C)CO)C(=O)c2cc(C3=CCCCC3)cnc2O[C@H]1CN(C)C(=O)c1ccc2c(c1)OCO2,nt,nt,nt,nt,6
CCC(C)c1ccc(O)c(NC(=S)NC(=O)c2cccnc2)c1 (stereo unspecified),54,0,6,72*,nt
Cc1ccc(-c2cn(-c3ccccc3F)c(=S)[nH]2)cc1,-3,13,53,12,47*
Cc1ccc(NC(=O)c2ccc(CSc3ccccn3)cc2)cc1,13,nt,20,45,50*
Cc1ccc(NC(=O)CC(C)S(=O)(=O)c2ccc3c(c2)NC(=O)CO3)cc1C (stereo unspecified),-3,2,-3,-4,-2
